Our source for the growth values is PubChem BioAssay (NCI).

Some test systems named below: NCI-H23 lung; NCI-H226 lung; NCI-H322M lung; HOP-62 NSCLC; NCI-H460 lung; HOP-92 NSCLC; A549/ATCC NSCLC; 786-0 renal; COLO 205 colon; DU-145 prostate; K-562 leukemia; MALME-3M melanoma; MDA-MB-231 breast; RXF 393 renal; SF-268 CNS; SF-295 CNS; SF-539 CNS; UACC-257 melanoma; M14 melanoma.
Holding throughout (assay): NCI-60 one-dose screen, 48 h (100 = growth as untreated, 0 = no growth, -100 = all killed)
Conditions in all cases: 10 µM unless noted

About 83,000 compounds went through this panel and 20% of them were active in at least one assay; those are over-represented in the sample as a whole.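 How to read the values: 0–100, growth inhibition (40 = 60% inhibited); 0, no net growth; -100 to 0, cell death (-40 = 40% of starting cells died; -100 = all dead).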 A number with no mark means an inactive call. Active and inactive are the calls of the source. How the source made its calls: active means growth percent below 10; inactive means the rest.

With `CNCCCn1c2c(c3ccc(F)cc3c1=O)C(=O)c1cc(OC)cnc1-2`, the growth is -41.5% (active) with NCI-H23 lung; -61.2% (active) in the assay on NCI-H226 lung; -1.98% (active) in the assay with NCI-H322M lung; -30% (active) in the assay on HOP-62 NSCLC; -37.6% (active) in the assay with NCI-H460 lung; -12.4% (active) in the assay with HOP-92 NSCLC. Moreover, the growth with A549/ATCC NSCLC was -71.2% (active); with 786-0 renal, -38.3% (active); with COLO 205 colon, -33.1% (active); in the assay with DU-145 prostate, 0.683% (active); in the assay on K-562 leukemia, 1.41% (active); in the assay with MALME-3M melanoma, -56.6% (active). Moreover, the growth with MDA-MB-231 breast is 11.7%; in the assay on RXF 393 renal, -78.8% (active); in the assay on SF-268 CNS it was 4.62% (active); with SF-295 CNS, -15.3% (active); with SF-539 CNS, -24.7% (active); in the assay on UACC-257 melanoma, -16.5% (active). For the same compound, the growth in the assay on M14 melanoma was -10.8% (active).

Take `Nc1nc2c(c(=O)[nH]1)C1(C(=O)Nc3ccccc31)c1c(nc(N)[nH]c1=O)N2`: the growth is 106% with NCI-H23 lung; 91.5% with NCI-H226 lung; 98.1% with NCI-H322M lung; 101% with HOP-62 NSCLC; 104% in the assay on NCI-H460 lung; 96.2% in the assay with HOP-92 NSCLC. Moreover, the growth is 112% in the assay with A549/ATCC NSCLC; 108% in the assay with 786-0 renal; 102% in the assay on COLO 205 colon; 108% in the assay on DU-145 prostate; 115% in the assay with K-562 leukemia; 99.9% with MALME-3M melanoma. Also, the growth in the assay with MDA-MB-231 breast is 98.7%; with RXF 393 renal, 96.6%; in the assay on SF-268 CNS it was 104%; in the assay on SF-295 CNS, 101%; with SF-539 CNS, 106%; in the assay on UACC-257 melanoma, 110%. Further, the growth in the assay with M14 melanoma is 99.3%.

As for `CN(C)c1ccc(-n2nc3ccccc3n2)cc1`, the growth in the assay with NCI-H23 lung is 95.6%; with NCI-H226 lung, 86.4%; in the assay on NCI-H322M lung, 111%; with HOP-62 NSCLC it was 78%; in the assay with NCI-H460 lung, 105%; in the assay with HOP-92 NSCLC it was 86.9%. For the same compound, the growth in the assay with A549/ATCC NSCLC was 92.3%; with 786-0 renal, 83.3%; in the assay with COLO 205 colon it was 102%; in the assay on DU-145 prostate, 101%; in the assay with K-562 leukemia it was 70.1%; in the assay on MALME-3M melanoma, 117%. The growth in the assay on MDA-MB-231 breast is 85.4%; in the assay on RXF 393 renal it was 98.9%; with SF-268 CNS, 127%; in the assay with SF-295 CNS, 82.7%; with SF-539 CNS it was 86.1%; in the assay on UACC-257 melanoma, 101%. Besides, in the assay with M14 melanoma, the growth is 92.2%.

Consider `CO[C@H]1/C=C/O[C@@]2(C)Oc3c(C)c(O)c4c(O)c(c(/C=N/N5C(C)CN(Cc6ccc(C#N)cc6)CC5C)c(O)c4c3C2=O)NC(=O)/C(C)=C\C=C\[C@H](C)[C@H](O)[C@@H](C)[C@@H](O)[C@@H](C)[C@H](OC(C)=O)[C@@H]1C` (some centres not stated), for which the growth with NCI-H23 lung was 11.5%; in the assay with NCI-H226 lung, 49.5%; with NCI-H322M lung it was 28.7%; in the assay on HOP-62 NSCLC, 43.8%; with NCI-H460 lung, 3.3% (active); in the assay with HOP-92 NSCLC, 27.1%. Besides, the growth in the assay with A549/ATCC NSCLC is 21.7%; in the assay with 786-0 renal, 14.1%; with COLO 205 colon, 1.58% (active); in the assay on DU-145 prostate, 45.3%; in the assay on K-562 leukemia, 16.3%; in the assay with MALME-3M melanoma, 8.74% (active). Further, the growth with MDA-MB-231 breast is 90.3%; with RXF 393 renal it was 43.7%; in the assay on SF-268 CNS, 35%; in the assay with SF-295 CNS, 0.574% (active); in the assay on SF-539 CNS it was 16%; in the assay on UACC-257 melanoma, 45.1%. Also, the growth in the assay on M14 melanoma is 36.8%.

`O=C1NC(=O)/C(=C/c2ccc(Cl)cc2Cl)N1`: the growth in the assay with NCI-H23 lung was 91.2%; in the assay on NCI-H226 lung, 99.4%; in the assay with NCI-H322M lung, 104%; with HOP-62 NSCLC it was 99.1%; with NCI-H460 lung, 109%; in the assay with HOP-92 NSCLC it was 81.2%. Besides, the growth in the assay on A549/ATCC NSCLC is 101%; in the assay with 786-0 renal it was 109%; in the assay with COLO 205 colon, 100%; with DU-145 prostate it was 117%; in the assay with K-562 leukemia, 104%; in the assay with MALME-3M melanoma, 100%. For the same compound, the growth in the assay with MDA-MB-231 breast was 110%; in the assay on RXF 393 renal it was 120%; in the assay on SF-268 CNS, 103%; in the assay with SF-295 CNS, 114%; in the assay with SF-539 CNS, 103%; in the assay with UACC-257 melanoma it was 108%. The growth with M14 melanoma is 121%.

Regarding `C[C@@H]1CN(c2nc3c(cc2F)c(=O)c(C(=O)O)cn3C(C)(C)C)C[C@H](C)N1`, the growth with NCI-H23 lung was 95.2%; in the assay with NCI-H226 lung, 91%; with NCI-H322M lung, 93.7%; in the assay on HOP-62 NSCLC, 98.5%; in the assay with NCI-H460 lung, 107%; in the assay on HOP-92 NSCLC it was 71.6%. The growth was 99.9% in the assay with A549/ATCC NSCLC; 112% with 786-0 renal; 110% with COLO 205 colon; 114% with DU-145 prostate; 90.8% with K-562 leukemia; 91.3% with MALME-3M melanoma. Further, the growth in the assay on MDA-MB-231 breast was 88.4%; with RXF 393 renal, -17.3% (active); in the assay with SF-268 CNS it was 114%; with SF-295 CNS it was 96.5%; in the assay with SF-539 CNS, 107%; with UACC-257 melanoma it was 91.2%. For the same compound, in the assay on M14 melanoma, the growth was 98.8%.

Turning to `CCNCCCn1c2c(c3ccc(F)cc3c1=O)C(=O)c1cc(OC)cnc1-2`, the growth is -40.4% (active) in the assay on NCI-H23 lung; -59.1% (active) in the assay with NCI-H226 lung; -3.52% (active) with NCI-H322M lung; -29% (active) in the assay on HOP-62 NSCLC; -27.1% (active) in the assay with NCI-H460 lung; -15.5% (active) with HOP-92 NSCLC. In addition, the growth in the assay on A549/ATCC NSCLC is -62.6% (active); with 786-0 renal, -38.4% (active); in the assay with COLO 205 colon, -32% (active); in the assay on DU-145 prostate it was -2.92% (active); in the assay with K-562 leukemia it was 1.44% (active); with MALME-3M melanoma, -68.7% (active). The growth in the assay with MDA-MB-231 breast was 3.91% (active); in the assay with RXF 393 renal, -80.8% (active); in the assay on SF-268 CNS, 1.76% (active); with SF-295 CNS, -21% (active); with SF-539 CNS, -25.7% (active); with UACC-257 melanoma, -20.4% (active). Moreover, the growth in the assay on M14 melanoma was -25.9% (active).

Consider `CCOc1cc(/C=C/C(=O)C(C(=O)/C=C/c2ccc(OC(=O)CNc3nnc(C)s3)c(OCC)c2)C(=O)CNc2nnc(C)s2)ccc1OC(=O)CNc1nnc(C)s1`, for which the growth with NCI-H23 lung was -2.16% (active); in the assay on NCI-H226 lung, -14.8% (active); with NCI-H322M lung, 6.22% (active); in the assay on HOP-62 NSCLC, 3.59% (active); in the assay on NCI-H460 lung, -46.8% (active); in the assay on HOP-92 NSCLC it was -25.6% (active). Besides, the growth in the assay with A549/ATCC NSCLC was 8.11% (active); in the assay on 786-0 renal, -73.7% (active); with COLO 205 colon, -55% (active); in the assay on DU-145 prostate it was -68.7% (active); in the assay with K-562 leukemia, -41.8% (active); in the assay with MALME-3M melanoma, -20.8% (active). The growth in the assay with MDA-MB-231 breast is -36.9% (active); in the assay on RXF 393 renal, -78.5% (active); with SF-268 CNS, -16.4% (active); with SF-295 CNS, -24.7% (active); in the assay on SF-539 CNS it was -54.5% (active); in the assay on UACC-257 melanoma it was 15.3%. Moreover, the growth in the assay on M14 melanoma is -26.3% (active).
